# Measurements: PubChem BioAssay (NCATS)
# A number with no mark means an inactive call. Inconclusive results are not listed. A call without a number means that no potency is given here. The source made the active and inactive calls. Unless noted, calls follow the shape of the dose curve; as a rule, active = well fitted curve in the direction sought with a large enough effect; inconclusive = small, poorly fitted or top-dose-only effect, or another doubt; inactive = no such curve, though single readings can be large; an effect the other way counts as inactive or inconclusive.
# Tests used:
# [1] = biological target: Cytochrome P450 1A2 (Homo sapiens) (UniProt P05177); assay: p450-cyp1a2 (AID 410; calls by dose curve; also: potency is read from the fitted curve at half-maximal effect)
# Outline: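 O-Demethylation of luciferin 6' methyl ether by human CYP1A2 is monitored as luciferase luminescence. Substrate sits at Km (100uM); enzyme is 20nM. Values are scaled to 57 uM furafylline as maximal inhibition.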
# [2] = biological target: Glucocorticoid receptor (Homo sapiens) (UniProt P04150); assay: GR-EFC Redistribution (AID 451; calls by dose curve; also: potency is read from the fitted curve at half-maximal effect); conditions: CHO-K1 GR-EFC translocation, beta-gal luminescence, 2 h
# Outline: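 CHO-K1 cells expressing nuclear EA and GR-ED fragments of b-gal; compounds titrated up to 46 uM final, 2 h at 37 C. GR nuclear translocation read as complemented b-gal luminescence after 1 h RT detection.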
# [3] = biological target: Cytochrome P450 3A4 (Homo sapiens) (UniProt P08684); assay: qHTS Assay for Inhibitors and Substrates of Cytochrome P450 3A4 (AID 884); also: potency is read from the fitted curve at half-maximal effect; nearly all actives have a fitted effect of over 50% in size
# Outline: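 Luminescent readout of luciferin produced by CYP3A4 (20 nM) dealkylation of Luciferin-PPXE, 25 uM (its KM). NADPH-driven reaction ran 60 min at RT after 10 min compound preincubation; data scaled to 57 uM ketoconazole as 100% inhibition.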
# [4] = biological target: Cytochrome P450 3A4 (Homo sapiens) (UniProt P08684); assay: qHTS Assay for Activators of Cytochrome P450 3A4 (AID 885); also: nearly all actives have a fitted effect of over 65% in size
# Outline: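 CYP3A4 activity: Luciferin-PPXE O-dealkylation, 25uM substrate, 200mM KPO4, RT throughout. Read-out is luciferase luminescence; higher values reflect activation.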
# [5] = biological target: Cytochrome P450 2C19 (Homo sapiens) (UniProt P33261); assay: qHTS Assay for Inhibitors and Substrates of Cytochrome P450 2C19 (AID 899); also: potency is read from the fitted curve at half-maximal effect; nearly all actives have a fitted effect of over 60% in size
# Outline: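 5 nM human CYP2C19 with 10uM Luciferin-H EGE (at KM) in 50mM KPO4, compound preincubated 10 min at 37C, then NADPH regeneration for 60 min at 37C. Luciferin read by luminescence after detection reagent; normalized to 57uM ketoconazole as full inhibition.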
# [6] = biological target: ATP-dependent 6-phosphofructokinase (Trypanosoma brucei brucei) (UniProt O15648); assay: qHTS Assay to Find Inhibitors of T. brucei phosphofructokinase: hit validation (AID 492961);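 also: luminescence reports ADP formed as PFK phosphorylates fructose-6-phosphate with ATP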
# Outline: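 Compounds titrated; %activity normalized to 0x and 1x enzyme controls, curve-fitted. Readout: ADP-Glo luminescence after 45 min room-temperature reaction of 1.25 nM PFK, 0.1 mM ATP, 0.5 mM F6P, pH 8.0.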
# [7] = biological target: Ubiquitin carboxyl-terminal hydrolase 1 (Homo sapiens) (UniProt O94782); assay: Inhibitors of USP1/UAF1: Pilot qHTS (AID 504865);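 also: rhodamine fluorescence freed from ubiquitin-rhodamine substrate followed over time; top concentration of the series differs between compounds; nearly all actives have a fitted effect of over 35% in size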
# Outline: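 Deubiquitinase activity followed as kinetic rhodamine fluorescence release from 150 nM Ub-Rho. 1 nM USP1/UAF1 with compound, after 15 min room-temperature preincubation, in HEPES pH 7.8 buffer containing TCEP, EDTA, BSA and Tween-20.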
# [8] = biological target: DNA dC->dU-editing enzyme APOBEC-3G (Homo sapiens) (UniProt Q9HC16); assay: qHTS for inhibitors of Vif-A3G interactions: Validation (AID 588379)
# Outline: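 Yellow fluorescence (Ex 488, Em 500-530) of Vif-coexpressing HeLa A3G-eYFP cells, scanned by Acumen cytometer, reports blocked A3G degradation. Cells plated at 700/well overnight at 37 deg C before compound addition, then a further overnight compound incubation at 37 deg C.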
# [9] = biological target: Luciferin 4-monooxygenase (Photinus pyralis) (UniProt P08659); assay: Biochemical firefly luciferase enzyme assay for NPC (AID 624030);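 also: purified P. pyralis luciferase at 10 nM with luciferin and ATP substrate; nearly all actives have a fitted effect of over 70% in size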
# Outline: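 Purified P. pyralis luciferase at 10 nM in 50 mM Tris Acetate (final), luminescence read within 5 minutes of enzyme addition to compounds. Activity normalised to PTC124 versus DMSO; concentration-response curves classed by r2, magnitude and activity.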
# [10] = S16 Schwann cell viability assay (CellTiter-Glo assay) (AID 624031);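 also: cellular ATP luminescence as a viability measure; nearly all actives have a fitted effect of over 70% in size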
# Outline: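 Native S16 rat Schwann cells in DMEM/10% FBS without phenol red were incubated overnight, then exposed to compounds for 24 h at 37 °C/5% CO2. Viability was read as ATP luminescence (CellTiter-Glo), normalized to no-cell wells and DMSO (0%).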
# [11] = S16 Schwann cell PMP22 intronic element firefly luciferase assay (AID 624032); also: nearly all actives have a fitted effect of over 30% in size
# Outline: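 Rat S16 Schwann cells stably carrying firefly luciferase driven by a PMP22 intronic element, in 10% FBS, treated 24 h at 37 C. ONE-Glo luminescence normalized to PTC124 control and DMSO (0%); curves classed by r2, magnitude and activity.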
# [12] = P-glycoprotein substrates identified in KB-3-1 adenocarcinoma cell line, qHTS therapeutic library screen (AID 1346986); also: nearly all actives have a fitted effect of over 60% in size
# Outline: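 In 1536-well format, 500 cells/well received pinned compound titrations and were incubated 72 h, 5% CO2. Viability was read by CellTiter-Glo; cytotoxic if AC50 < 10 uM and efficacy >50%.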
# [13] = P-glycoprotein substrates identified in KB-8-5-11 adenocarcinoma cell line, qHTS therapeutic library screen (AID 1346987); also: nearly all actives have a fitted effect of over 65% in size
# Outline: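 Luminescence from CellTiter-Glo, read 5 min after addition, quantified survival of KB-8-5-11 (P-gp-overexpressing) cells exposed to compounds for 72 h. AC50 was derived from concentration-response curves.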
# [14] = Primary qHTS for inhibitors of SARS-S pseudo-typed particle cell entry (AID 1479145; calls by dose curve; also: nearly all actives have a fitted effect of over 45% in size)
# [15] = Primary qHTS for Huh7 cytotoxicity: counterscreen for inhibitors of MERS-S pseudotyped particle cell entry (AID 1479147; calls by dose curve); conditions: outcome: dose series up to 57.1 µM unless noted
# [16] = Primary qHTS for inhibitors of MERS-S pseudo-typed particle cell entry (AID 1479149; calls by dose curve; also: nearly all actives have a fitted effect of over 60% in size)
# [17] = Cytotoxicity counterscreen for inhibitors of SARS-CoV-2 cell entry (AID 1645845; calls by dose curve; also: nearly all actives have a fitted effect of over 50% in size)
# Outline: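 Counterscreen run in the same HEK293-ACE2 line as the pseudotyped-particle entry assay, without particles. Viability after 48 h at 37 C was read as ATP luminescence, scaled between cell-containing and cell-free wells.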
# [18] = Primary qHTS to identify inhibitors of SARS-CoV-2 cell entry (AID 1645846; calls by dose curve; also: nearly all actives have a fitted effect of over 45% in size); conditions: activity change, negative = inhibition: at 57.1 µM (top of the series) unless noted
# Outline: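 Entry measured by luciferase signal 48 h after adding SARS-CoV-2-S pseudotyped MLV particles to HEK293-ACE2 cells preincubated 1 h with compounds. Normalisation: bald particles and spike particles.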
# [19] = Primary qHTS for inhibitors of nuclear receptor binding SET domain protein 2 (NSD2) in an isogenic RCH-ACV NSD2 p.E1099K mutant (9B) (AID 1645876); also: nearly all actives have a fitted effect of over 70% in size
# [20] = biological target: Glutathione peroxidase 1 (Homo sapiens) (UniProt P07203); assay: Primary qHTS Assay for Inhibitors of Recombinant Selenoprotein Glutathione Peroxidase 1 (GPX1) (AID 1845191); also: nearly all actives have a fitted effect of over 65% in size
# Outline: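 GR-coupled readout: NADPH consumption tracked by fluorescence, ex 340/em 450 nm, at t=0 and after 15 min at RT. Final mix 10 nM GPX1, 1 mM GSH, 0.5 mM CHP, 0.5 mM NADPH, 100 nM GR, 0.01% BSA, following 30 min enzyme–compound preincubation.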
# [21] = biological target: Phospholipid hydroperoxide glutathione peroxidase GPX4 (Homo sapiens) (UniProt P36969); assay: Primary qHTS Assay for Inhibitors of Recombinant Selenoprotein Glutathione Peroxidase 4 (GPX4) (AID 1845192); also: nearly all actives have a fitted effect of over 65% in size
# Outline: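 Steps: GPX4 plus compound, 30 min RT; add GR/GSH/NADPH master mix; start with cumene hydroperoxide; read 340/450 nm fluorescence at 0 and 15 min. Finals were 200 nM GPX4, 1 mM GSH, 0.5 mM CHP, 0.5 mM NADPH, 100 nM GR.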
# [22] = tested on: 3D7; assay: qHTS profiling for inhibitors of Plasmodium falciparum proliferation (AID 504749); also: nearly all actives have a fitted effect of over 60% in size; also: potency is read from the fitted curve at half-maximal effect; conditions: P. falciparum in erythrocytes, SYBR Green DNA, 72 h; series mostly up to 28.7 µM
# Outline: (§1)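 Each compound contacts P. falciparum-infected red blood cells for 72 h at 37 C; lysis buffer (Tris, EDTA, saponin, Triton X, SYBR Green I) is added and fluorescence measured next morning; values normalized to controls.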
# [23] = tested on: 7G8; assay: as above; conditions: P. falciparum in erythrocytes, SYBR Green DNA, 72 h; series mostly up to 28.7 µM
# Outline: as §1
# [24] = tested on: AS120; assay: as above; conditions: P. falciparum in erythrocytes, SYBR Green DNA, 72 h; series mostly up to 28.7 µM
# Outline: as §1
# [25] = tested on: C2A; assay: as above; conditions: P. falciparum in erythrocytes, SYBR Green DNA, 72 h; series mostly up to 28.7 µM
# Outline: as §1
# [26] = tested on: CP191; assay: as above; conditions: P. falciparum in erythrocytes, SYBR Green DNA, 72 h; series mostly up to 28.7 µM
# Outline: as §1
# [27] = tested on: CP192; assay: as above; conditions: P. falciparum in erythrocytes, SYBR Green DNA, 72 h; series mostly up to 28.7 µM
# Outline: as §1
# [28] = tested on: CP237; assay: as above; conditions: P. falciparum in erythrocytes, SYBR Green DNA, 72 h; series mostly up to 28.7 µM
# Outline: as §1
# [29] = tested on: CP256; assay: as above; conditions: P. falciparum in erythrocytes, SYBR Green DNA, 72 h; series mostly up to 28.7 µM
# Outline: as §1
# [30] = tested on: CP262; assay: as above; conditions: P. falciparum in erythrocytes, SYBR Green DNA, 72 h; series mostly up to 28.7 µM
# Outline: as §1
# [31] = tested on: CP269; assay: as above; conditions: P. falciparum in erythrocytes, SYBR Green DNA, 72 h; series mostly up to 28.7 µM
# Outline: as §1
# [32] = tested on: CP297; assay: as above; conditions: P. falciparum in erythrocytes, SYBR Green DNA, 72 h; series mostly up to 28.7 µM
# Outline: as §1
# [33] = tested on: CP315; assay: as above; conditions: P. falciparum in erythrocytes, SYBR Green DNA, 72 h; series mostly up to 28.7 µM
# Outline: as §1
# [34] = tested on: Dd2; assay: as above; conditions: P. falciparum in erythrocytes, SYBR Green DNA, 72 h; series mostly up to 28.7 µM
# Outline: as §1
# [35] = tested on: GB4; assay: as above; conditions: P. falciparum in erythrocytes, SYBR Green DNA, 72 h; series mostly up to 28.7 µM
# Outline: as §1
# [36] = tested on: ICS; assay: as above; conditions: P. falciparum in erythrocytes, SYBR Green DNA, 72 h; series mostly up to 28.7 µM
# Outline: as §1
# [37] = tested on: JCK; assay: as above; conditions: P. falciparum in erythrocytes, SYBR Green DNA, 72 h; series mostly up to 28.7 µM
# Outline: as §1
# [38] = tested on: PC49; assay: as above; conditions: P. falciparum in erythrocytes, SYBR Green DNA, 72 h; series mostly up to 28.7 µM
# Outline: as §1
# [39] = tested on: TAB113; assay: as above; conditions: P. falciparum in erythrocytes, SYBR Green DNA, 72 h; series mostly up to 28.7 µM
# Outline: as §1
# [40] = tested on: TAB165; assay: as above; conditions: P. falciparum in erythrocytes, SYBR Green DNA, 72 h; series mostly up to 28.7 µM
# Outline: as §1
# [41] = tested on: W2; assay: as above; conditions: P. falciparum in erythrocytes, SYBR Green DNA, 72 h; series mostly up to 28.7 µM
# Outline: as §1
# Chain of Cytochrome P450 3A4 (Homo sapiens) (P08684 whole entry, looked up): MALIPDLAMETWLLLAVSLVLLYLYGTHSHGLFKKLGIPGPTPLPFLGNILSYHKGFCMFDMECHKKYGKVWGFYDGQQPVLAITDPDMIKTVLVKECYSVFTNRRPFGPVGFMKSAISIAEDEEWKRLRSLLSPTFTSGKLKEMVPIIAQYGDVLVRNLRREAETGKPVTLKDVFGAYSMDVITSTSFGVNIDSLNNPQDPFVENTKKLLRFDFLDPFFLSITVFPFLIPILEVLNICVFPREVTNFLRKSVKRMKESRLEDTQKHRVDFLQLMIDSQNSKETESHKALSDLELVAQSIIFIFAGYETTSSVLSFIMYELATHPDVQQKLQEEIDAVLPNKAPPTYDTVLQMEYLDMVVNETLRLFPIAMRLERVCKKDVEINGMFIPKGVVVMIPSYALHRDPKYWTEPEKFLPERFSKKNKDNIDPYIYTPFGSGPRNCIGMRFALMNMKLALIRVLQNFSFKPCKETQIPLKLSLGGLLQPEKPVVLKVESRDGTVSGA
# Chain of Glucocorticoid receptor (Homo sapiens) (P04150 whole entry, looked up, the tested form may be a part): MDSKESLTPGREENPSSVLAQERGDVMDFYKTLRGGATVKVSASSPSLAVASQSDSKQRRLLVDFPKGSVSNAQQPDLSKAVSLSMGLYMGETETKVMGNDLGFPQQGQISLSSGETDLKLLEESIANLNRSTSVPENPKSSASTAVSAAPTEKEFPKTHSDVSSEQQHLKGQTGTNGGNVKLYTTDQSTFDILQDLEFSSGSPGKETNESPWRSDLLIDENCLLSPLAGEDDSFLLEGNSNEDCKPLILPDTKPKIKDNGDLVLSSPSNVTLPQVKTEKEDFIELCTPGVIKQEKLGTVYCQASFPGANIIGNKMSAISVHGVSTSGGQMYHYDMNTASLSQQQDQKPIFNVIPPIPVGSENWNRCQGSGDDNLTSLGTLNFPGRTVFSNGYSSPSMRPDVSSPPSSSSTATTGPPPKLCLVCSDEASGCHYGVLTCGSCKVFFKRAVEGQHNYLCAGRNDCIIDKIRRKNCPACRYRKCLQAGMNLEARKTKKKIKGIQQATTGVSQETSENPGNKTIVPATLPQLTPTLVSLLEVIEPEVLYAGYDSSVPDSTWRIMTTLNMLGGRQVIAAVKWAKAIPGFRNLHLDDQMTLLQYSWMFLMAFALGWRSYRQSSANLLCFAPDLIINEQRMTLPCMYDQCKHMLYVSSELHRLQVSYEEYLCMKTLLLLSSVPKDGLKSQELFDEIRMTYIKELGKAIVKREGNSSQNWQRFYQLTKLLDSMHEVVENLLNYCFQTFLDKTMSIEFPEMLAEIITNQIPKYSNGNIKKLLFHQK
# Chain of DNA dC->dU-editing enzyme APOBEC-3G (Homo sapiens) (Q9HC16 whole entry, looked up): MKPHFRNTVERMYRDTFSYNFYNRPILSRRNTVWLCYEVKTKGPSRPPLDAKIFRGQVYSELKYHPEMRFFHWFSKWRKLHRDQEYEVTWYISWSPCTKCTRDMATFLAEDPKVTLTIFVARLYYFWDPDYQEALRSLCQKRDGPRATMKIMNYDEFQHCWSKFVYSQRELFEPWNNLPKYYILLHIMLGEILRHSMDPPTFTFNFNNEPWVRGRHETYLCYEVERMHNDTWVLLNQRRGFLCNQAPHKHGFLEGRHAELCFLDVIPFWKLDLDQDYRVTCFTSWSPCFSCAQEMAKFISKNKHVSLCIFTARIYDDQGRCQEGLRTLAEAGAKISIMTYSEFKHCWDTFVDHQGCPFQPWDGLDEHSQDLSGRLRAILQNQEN
# Chain of ATP-dependent 6-phosphofructokinase (Trypanosoma brucei brucei) (O15648 whole entry, looked up): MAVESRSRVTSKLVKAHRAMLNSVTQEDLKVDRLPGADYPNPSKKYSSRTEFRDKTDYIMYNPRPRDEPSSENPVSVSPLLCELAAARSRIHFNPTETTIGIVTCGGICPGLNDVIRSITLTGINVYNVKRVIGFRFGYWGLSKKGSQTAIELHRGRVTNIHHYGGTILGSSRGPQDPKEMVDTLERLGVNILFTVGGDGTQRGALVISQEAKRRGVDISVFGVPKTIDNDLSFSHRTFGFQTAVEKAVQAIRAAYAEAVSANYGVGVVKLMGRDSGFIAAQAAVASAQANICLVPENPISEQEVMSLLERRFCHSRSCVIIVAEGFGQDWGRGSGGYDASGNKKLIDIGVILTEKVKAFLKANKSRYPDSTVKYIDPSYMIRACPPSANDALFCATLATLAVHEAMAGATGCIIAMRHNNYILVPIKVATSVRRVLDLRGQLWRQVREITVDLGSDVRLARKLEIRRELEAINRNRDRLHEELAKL
# Chain of Cytochrome P450 2C19 (Homo sapiens) (P33261 whole entry, looked up): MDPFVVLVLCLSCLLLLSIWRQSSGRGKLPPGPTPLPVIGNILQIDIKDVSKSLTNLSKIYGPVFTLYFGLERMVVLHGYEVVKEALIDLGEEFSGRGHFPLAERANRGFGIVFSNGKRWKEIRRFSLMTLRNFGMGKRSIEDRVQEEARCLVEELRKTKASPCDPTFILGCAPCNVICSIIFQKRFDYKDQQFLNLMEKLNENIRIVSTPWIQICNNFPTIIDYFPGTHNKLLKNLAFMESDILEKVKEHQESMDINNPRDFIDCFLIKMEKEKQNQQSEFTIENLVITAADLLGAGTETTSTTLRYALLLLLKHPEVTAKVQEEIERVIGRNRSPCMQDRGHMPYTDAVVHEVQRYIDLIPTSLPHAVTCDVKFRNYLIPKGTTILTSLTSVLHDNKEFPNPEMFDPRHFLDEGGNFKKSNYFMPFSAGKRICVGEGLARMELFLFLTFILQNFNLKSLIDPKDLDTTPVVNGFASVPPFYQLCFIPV
# Chain of Glutathione peroxidase 1 (Homo sapiens) (P07203 whole entry, looked up): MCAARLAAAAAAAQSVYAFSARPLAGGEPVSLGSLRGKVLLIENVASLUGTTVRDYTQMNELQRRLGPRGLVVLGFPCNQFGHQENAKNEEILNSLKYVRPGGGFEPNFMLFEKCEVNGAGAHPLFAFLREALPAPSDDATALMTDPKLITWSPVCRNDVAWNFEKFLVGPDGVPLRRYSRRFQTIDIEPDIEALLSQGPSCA
# Chain of Luciferin 4-monooxygenase (Photinus pyralis) (P08659 whole entry, looked up): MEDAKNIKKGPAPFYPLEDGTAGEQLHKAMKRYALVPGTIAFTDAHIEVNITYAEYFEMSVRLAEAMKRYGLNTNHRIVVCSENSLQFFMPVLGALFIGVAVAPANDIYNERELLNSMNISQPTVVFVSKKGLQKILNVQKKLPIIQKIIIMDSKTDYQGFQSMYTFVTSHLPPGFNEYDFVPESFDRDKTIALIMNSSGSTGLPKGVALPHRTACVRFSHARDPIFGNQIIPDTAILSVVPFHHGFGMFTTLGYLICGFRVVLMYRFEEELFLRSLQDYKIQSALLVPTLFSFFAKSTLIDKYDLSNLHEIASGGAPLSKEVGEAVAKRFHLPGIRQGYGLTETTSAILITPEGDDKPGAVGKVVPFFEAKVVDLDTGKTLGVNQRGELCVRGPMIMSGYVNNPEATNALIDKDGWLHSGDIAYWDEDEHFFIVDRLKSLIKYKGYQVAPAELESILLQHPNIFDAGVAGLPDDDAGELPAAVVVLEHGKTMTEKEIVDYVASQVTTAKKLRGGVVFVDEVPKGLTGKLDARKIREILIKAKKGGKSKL
# Chain of Phospholipid hydroperoxide glutathione peroxidase GPX4 (Homo sapiens) (P36969 whole entry, looked up): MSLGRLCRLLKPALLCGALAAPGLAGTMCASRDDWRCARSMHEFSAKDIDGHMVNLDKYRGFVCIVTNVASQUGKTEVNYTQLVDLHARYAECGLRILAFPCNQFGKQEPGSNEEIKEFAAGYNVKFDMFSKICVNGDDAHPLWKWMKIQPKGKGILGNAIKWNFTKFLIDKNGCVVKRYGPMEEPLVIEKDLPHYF
# Chain of Cytochrome P450 1A2 (Homo sapiens) (P05177 whole entry, looked up): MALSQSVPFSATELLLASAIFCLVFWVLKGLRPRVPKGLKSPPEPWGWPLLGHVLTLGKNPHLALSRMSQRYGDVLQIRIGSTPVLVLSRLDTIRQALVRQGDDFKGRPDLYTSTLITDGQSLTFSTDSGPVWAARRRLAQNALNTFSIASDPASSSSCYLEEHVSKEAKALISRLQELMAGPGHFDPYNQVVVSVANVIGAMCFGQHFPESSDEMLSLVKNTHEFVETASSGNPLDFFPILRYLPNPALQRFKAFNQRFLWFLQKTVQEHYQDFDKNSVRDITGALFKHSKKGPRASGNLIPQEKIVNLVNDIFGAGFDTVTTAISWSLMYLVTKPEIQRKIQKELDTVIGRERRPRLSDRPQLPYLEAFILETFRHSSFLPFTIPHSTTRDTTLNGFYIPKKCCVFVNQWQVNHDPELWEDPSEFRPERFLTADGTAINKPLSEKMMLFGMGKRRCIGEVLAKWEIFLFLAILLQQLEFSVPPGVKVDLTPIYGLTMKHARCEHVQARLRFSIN
# Chain of Ubiquitin carboxyl-terminal hydrolase 1 (Homo sapiens) (O94782 whole entry, looked up): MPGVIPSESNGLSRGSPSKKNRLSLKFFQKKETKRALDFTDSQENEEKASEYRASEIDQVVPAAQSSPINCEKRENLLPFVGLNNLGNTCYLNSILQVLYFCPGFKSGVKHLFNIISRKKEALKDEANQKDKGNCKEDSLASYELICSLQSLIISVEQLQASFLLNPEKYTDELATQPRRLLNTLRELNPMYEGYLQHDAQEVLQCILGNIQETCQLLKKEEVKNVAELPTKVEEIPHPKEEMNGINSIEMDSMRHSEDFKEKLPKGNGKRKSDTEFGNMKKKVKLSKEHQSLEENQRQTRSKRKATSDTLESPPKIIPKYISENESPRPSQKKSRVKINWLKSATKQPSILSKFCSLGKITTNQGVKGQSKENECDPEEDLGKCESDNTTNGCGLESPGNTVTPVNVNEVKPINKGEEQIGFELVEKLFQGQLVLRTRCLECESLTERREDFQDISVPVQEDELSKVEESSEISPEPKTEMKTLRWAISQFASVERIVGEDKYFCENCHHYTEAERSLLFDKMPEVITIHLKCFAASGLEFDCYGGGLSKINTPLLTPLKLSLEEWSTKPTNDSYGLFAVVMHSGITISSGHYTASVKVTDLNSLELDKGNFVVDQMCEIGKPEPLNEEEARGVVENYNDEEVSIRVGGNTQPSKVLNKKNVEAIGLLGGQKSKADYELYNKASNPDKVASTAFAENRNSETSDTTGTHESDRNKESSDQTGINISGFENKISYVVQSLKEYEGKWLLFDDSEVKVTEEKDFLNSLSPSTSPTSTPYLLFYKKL
smiles,measurement,setting,value
Cc1cccc([C@H](C)c2cnc[nH]2)c1C,Potency,[1],0.158 µM (active)
same,Potency,[2],> 46 µM
same,Potency,[3],0.158 µM (active)
same,Potency,[4],inactive
same,Potency,[5],5.01 µM (active)
same,Potency,[6],inactive
same,Potency,[7],inactive
same,Potency,[8],inactive
same,Potency,[9],inactive
same,Potency,[10],inactive
same,Potency,[11],inactive
same,Potency,[12],inactive
same,Potency,[13],inactive
same,Potency,[14],inactive
same,outcome,[15],inactive
same,Potency,[16],inactive
same,Potency,[17],inactive
same,Potency,[18],inactive
same,Potency,[19],inactive
same,Potency,[20],inactive
same,Potency,[21],inactive
same,Potency,[22],inactive
same,Potency,[23],7.94 µM (active)
same,Potency,[24],inactive
same,Potency,[25],inactive
same,Potency,[26],7.08 µM (active)
same,Potency,[27],inactive
same,Potency,[28],11.2 µM (active)
same,Potency,[29],7.08 µM (active)
same,Potency,[30],inactive
same,Potency,[31],inactive
same,Potency,[32],10.7 µM (active)
same,Potency,[33],inactive
same,Potency,[34],11.2 µM (active)
same,Potency,[35],8.49 µM (active)
same,Potency,[36],12.6 µM (active)
same,Potency,[37],inactive
same,Potency,[38],inactive
same,Potency,[39],inactive
same,Potency,[40],4.47 µM (active)
same,Potency,[41],10.7 µM (active)
